Data published in PMC4336329 (PLoS ONE, 2015).
Among all 310,000 compounds or so, about 14,000 (4.5%) showed an effect of 50% or more. The effect is printed as a negative number. Many of the other results were omitted from the sample, so strong results are more common in it than they were.

biological target: human ether-à-go-go-related gene (hERG) potassium channel (human, UniProt Q12809); test: primary screen, population patch clamp on CHO cells stably expressing hERG; higher = less effect of the substance
Sequence (Q12809 whole entry, looked up): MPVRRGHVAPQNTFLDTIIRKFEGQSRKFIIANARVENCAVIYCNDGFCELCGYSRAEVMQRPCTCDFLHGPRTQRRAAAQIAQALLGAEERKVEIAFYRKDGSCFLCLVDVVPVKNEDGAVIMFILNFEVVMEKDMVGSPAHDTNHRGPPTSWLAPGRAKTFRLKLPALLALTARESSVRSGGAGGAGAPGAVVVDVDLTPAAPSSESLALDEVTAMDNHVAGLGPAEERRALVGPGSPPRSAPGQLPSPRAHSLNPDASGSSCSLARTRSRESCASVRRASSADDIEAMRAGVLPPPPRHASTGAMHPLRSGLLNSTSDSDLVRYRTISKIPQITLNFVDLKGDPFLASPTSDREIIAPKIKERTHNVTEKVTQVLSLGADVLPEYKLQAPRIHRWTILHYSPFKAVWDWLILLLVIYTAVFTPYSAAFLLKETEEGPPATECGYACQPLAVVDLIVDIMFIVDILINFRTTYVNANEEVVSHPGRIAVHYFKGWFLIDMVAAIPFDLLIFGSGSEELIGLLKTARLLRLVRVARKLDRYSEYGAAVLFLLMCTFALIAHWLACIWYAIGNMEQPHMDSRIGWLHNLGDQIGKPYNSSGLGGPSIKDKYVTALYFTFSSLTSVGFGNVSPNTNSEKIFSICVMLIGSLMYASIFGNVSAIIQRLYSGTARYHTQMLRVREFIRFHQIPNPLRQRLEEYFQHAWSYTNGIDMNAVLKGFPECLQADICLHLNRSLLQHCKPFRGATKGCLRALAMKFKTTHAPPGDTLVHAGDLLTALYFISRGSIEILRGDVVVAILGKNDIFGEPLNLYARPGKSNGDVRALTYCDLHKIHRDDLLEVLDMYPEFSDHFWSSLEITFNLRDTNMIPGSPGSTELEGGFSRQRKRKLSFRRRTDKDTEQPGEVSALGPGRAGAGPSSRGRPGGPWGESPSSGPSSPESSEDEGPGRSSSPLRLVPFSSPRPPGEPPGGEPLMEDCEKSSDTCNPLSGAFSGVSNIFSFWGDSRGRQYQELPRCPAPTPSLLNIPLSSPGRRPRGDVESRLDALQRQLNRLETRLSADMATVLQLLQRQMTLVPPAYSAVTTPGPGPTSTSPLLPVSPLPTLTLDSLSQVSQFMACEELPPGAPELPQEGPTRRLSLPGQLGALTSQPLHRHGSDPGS
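Also: peak tail current of the secondary pulse compared with the same well before compound.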

Compound | hERG current change (%, negative = inhibition) at 10uM [%]
CCN(CC)S(=O)(=O)c1ccc(N2CCOCC2)c(NC(=O)c2ccc(NC(C)=O)cc2)c1 | -0.15
c1ccc2[nH]c(CCCc3nc4ccccc4[nH]3)nc2c1 | -7.32
CC(C)NCCOCCSc1ccc(Cl)cc1.O=C(O)C(=O)O | -30.2
CCN(CC(=O)Nc1c(F)cccc1F)C(=O)CCc1nc2ccccc2c(=O)[nH]1 | 8.25
COc1ccc(/C=N/n2cnc3c([nH]c4ccc(F)cc43)c2=O)cc1CSc1ccccn1 | 20.6
CCN1CCN(CCCOc2ccc(Cl)cc2Br)CC1.O=C(O)C(=O)O | -69
O=C(CSc1nnc2n(C3CCCCC3)c(=O)c3ccccc3n12)OC1CCCCC1 | -4.92
CCn1c(=O)c(C(=O)CN(C)Cc2ccc(F)cc2)c(N)n(Cc2ccccc2)c1=O | -71
CCc1ccc2[nH]c(=O)c(CN(CCCN3CCOCC3)C(=O)Nc3cccc(Cl)c3)cc2c1 | -54.1
CC(C)(C)NC(=O)C(=O)NNC(=O)c1cccc(F)c1 | 18.1
O=C(CCCCCN1C(=O)c2cccc3cccc(c23)C1=O)NCc1ccco1 | 13.2
CC(C)c1ccc(C(=O)N2CCCN(C(=O)c3ccc(C(C)C)cc3)CC2)cc1 | -32.9
O=C(NC1CC1)C1CCN(C2CCN(C(=O)Cc3ccc(F)cc3)CC2)CC1 | -2.99
CN1CCCCc2c1nc1ccccc1c2N.O=C(O)c1cncc(Br)c1 | -82.5
Nc1cc(Cl)cc(C(=O)O)c1Cl | 15.9
CS(=O)(=O)Nc1ccccc1C(=O)NCc1ccco1 | -2.03
COc1cc(CNC(C)(C)CO)cc(Br)c1OCc1ccc(Cl)cc1.Cl | -45.7
CCOC(=O)c1cn2nc(N3CCCC3)ccc2n1 | 1.32
O=C(O)C(=O)O.O=C(c1cccc(F)c1)N1CCN(Cc2c[nH]c3ccccc23)CC1 | -9.05
CCCCN(CCCC)c1ccc(C(=O)c2ccccc2C(=O)O)c(O)c1 | -75.2

Compound | hERG current change (%, negative = inhibition) at 10uM [%]
O=C(NCC(c1cccs1)N1CCOCC1)c1ccc(Cl)c([N+](=O)[O-])c1 (stereo not drawn) | -31.9
CCOC(=O)C(CCCCCOc1ccccc1[N+](=O)[O-])C(=O)OCC | -8.54
O=S1(=O)NC(=NCc2ccco2)c2ccccc21 | 2.66
CCC(C)NC(=O)CS(=O)Cc1nc(-c2cccc(OC)c2)oc1C (stereo not drawn) | 2.84
CC(C)CNc1nc(Oc2ccc(=O)[nH]n2)nc(N(C)C)n1 | 8.46
COc1ccc(CC2(CO)CCN(Cc3cnn(-c4ccccc4OC)c3)CC2)cc1 | -64.8
CCC(=O)c1cn(Cc2ccc(C#N)cc2)c2ccccc12 | -71.8
COC(=O)COc1ccc(/C=C2/NC(=O)N(CC(=O)OC)C2=O)cc1 | 12.3
CCOc1ccc(OCC(O)CN2CCN(S(=O)(=O)c3cccc(C(F)(F)F)c3)CC2)cc1.O=C(O)C(=O)O (stereo not drawn) | 13.7
O=C(NC(=S)NNS(=O)(=O)c1ccc(Cl)cc1)c1cccnc1 | 18.6
Cc1cccc(-c2n[nH]c(=S)n2/N=C/c2ccco2)c1 | 2.87
O=C(NC1CC1)C1=C[C@@H](c2ccc(C(F)(F)F)cc2)C[C@@H](OCc2ccc(CO)cc2)O1 | -63.2
Nc1cccc(C(=O)Nc2cccc3ncccc23)c1 | 23.8
CCOC(=O)c1cccc(P(=O)(C(C)(C)C)C(C)(C)C)c1 | 17.1
O=C(COc1ccc(Cl)cc1)N1CCN(C(=O)c2cccc(F)c2)CC1 | -58.5
COc1ccc(C2(C)NC(=O)N(CC3CCCCC3)C2=O)cc1 (stereo not drawn) | 9.8
COc1ccc(C(=O)Nc2ccc(N3CCOCC3)cc2)cc1S(=O)(=O)NC1CCCC1 | 13.1
COC(=O)CCCCCCCCCC[N+]1(C)CCCCC1.[I-] | -0.248
CC1CCN(C(=O)C2CCN(S(=O)(=O)c3ccc(-n4cnnn4)cc3)CC2)CC1 | -13.7
COC(=O)c1cc(Br)c(=O)n(-c2nccs2)c1 | -5.98

Compound | hERG current change (%, negative = inhibition) at 10uM [%]
CCOC(=O)N1CCC(N2Cc3cccc(C(=O)Nc4ccc(F)cc4)c3C2=O)CC1 | -55.3
O=C(Cn1nnc(-c2ccccc2Cl)n1)N1CCN(S(=O)(=O)c2ccc(Cl)cc2)CC1 | -18
COc1ccccc1OCc1cc(C(=O)NCc2ccc(N3CCCC3=O)cc2)no1 | 13.4
CCCCOc1ccc(C(=O)NCC(=O)N(C)CC(=O)Nc2ccc(N3CCOCC3)cc2)cc1 | -27.4
CCC(C)c1ccccc1OCCCN(C)Cc1ccccc1 (stereo not drawn) | -27
Cc1ccccc1-n1cc(CNCc2c(C(=O)N(C)C)nc3ccc(Cl)cn23)cn1 | -7.4
O=C(Nc1ccccc1)NC1CCCCNC1=O (stereo not drawn) | 21.4
O=C(c1ccccc1-c1nc2ccccc2[nH]1)N1CCOCC1 | -5.47
Cc1ccnc(NC(=O)Cc2ccc([N+](=O)[O-])cc2)c1 | -12.4
O=C(Oc1cccc(C(=S)N2CCOCC2)c1)c1ccc([N+](=O)[O-])cc1[N+](=O)[O-] | -14.4
CC(=O)N1CCN(c2ncnc3sc(-c4ccccc4)cc23)CC1 | -44.4
Cc1cc(N2CCCC2=O)ccc1S(=O)(=O)Nc1c(C)nn(C)c1C | 12.3
O=C(CN(Cc1ccccc1)S(=O)(=O)c1ccc(Br)cc1)NCC1CCCO1 (stereo not drawn) | -77.2
Cc1c(NC2=CC(=O)CCC2)c(=O)n(-c2ccccc2)n1C | 8.37
COc1ccc(CCN(C(=O)c2ccco2)C(C(=O)NC2CCCC2)c2ccncc2)cc1OC (stereo not drawn) | -55
Cc1nn(C2CCCCC2)c(N)c1-c1ccccc1 | -3.53
COC(=O)c1ccccc1NC(=O)c1ccc(NS(C)(=O)=O)cc1 | -36.1
Cc1ccc2nc3c(c(Nc4ccccc4)c2c1)CCC3.Cl | -71.7
O=C(NC(=S)Nc1cc(S(=O)(=O)N2CCOCC2)ccc1N1CCOCC1)c1ccco1 | -39.4
c1cnc(SCCOc2cccc3ccccc23)nc1 | -8.05
